Jurkat NFkB inh = inhibitors of induced NF-kB luciferase reporter, primary screen, TCR NF-kB activation inhibitor project, cell-based, luminescence, uHTS; Jurkat, PMA/ionomycin-induced NF-kB luciferase reporter; inhibition, % at 4 µM; 330,000 tested, 0.53% active; AID 435003, 2010; in the data active means inhibition above about 50%
697 NFkB inh = inhibitors of PMA/ionomycin-induced NF-kB reporter, 697 cells, primary screen, B-cell NF-kB inhibitor project, cell-based, luminescence, uHTS; 697 B-cell NF-kB luciferase reporter, 16 h; inhibition, % at 4 µM; 330,000 tested, 0.33% active; in the data active means inhibition above about 35%
Shn3 inh set2 = reduction of Shn3 3'UTR firefly luciferase signal, primary screen, Schnurri-3 inhibitor project, cell-based, Clone20 osteoblasts, set 2 | Clone20 osteoblast Shn3 3'UTR firefly luciferase, 24 h | inhibition, % at 12.5 µM | 360,000 tested, 0.52% active | AID 588674, 2011;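 active means mean inhibition of at least 75% with every replicate also reaching 75%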;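 further: 0% = median of neutral control wells and 100% = pilot-screen positive control compound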
aSyn 5UTR inh = MLPCN primary screen, SNCA 5' untranslated region | alpha-synuclein 5'UTR reporter, inhibitor activity | inhibition, % (tested at 7.5 µM) | 300,000 tested, 0.82% active | AID 1813, 2009; in the data active means inhibition above about 60%;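 further: H4 neuroglioblastoma cells stably carrying SNCA 5'UTR luciferase fusion; 0% = DMSO wells and 100% = positive control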
Gli-Sufu block = Gli-Sufu pathway antagonists, primary screen, luciferase luminescence, Sufu-KO-LIGHT cells, uHTS; Sufu-KO-LIGHT fibroblasts, Gli luciferase reporter luminescence; inhibition, % at 5 µM; 340,000 tested, 0.74% active; AID 588413, 2011;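 active means inhibition above about 55%, limit read from the data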;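 further: 0% = DMSO-treated cells and 100% = wells with medium but no cells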
H9c2 TAG inh = inhibitors of triacylglycerol accumulation, primary screen, cell-based, uHTS, fluorescence, H9c2; H9c2 cells, Nile Red lipid (TAG) fluorescence; cells loaded with 200 µM oleic acid; inhibition, % at 12.5 µM; 230,000 tested, 0.66% active;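 active means pattern-corrected inhibition of lipid staining of at least 50% with the nuclear-stain viability signal not falling by more than 50%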;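 further: 0% = DMSO wells and 100% = triacsin C control wells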
Jurkat NFkB conf = PMA/ionomycin-induced NF-kB reporter inhibitors, Jurkat retest, confirmation, T-cell NF-kB inhibitor project, cell-based, luminescence, single concentration; 2,700 tested, 27% active; inhibition, % at 4 µM; Jurkat NF-kB luciferase, 16 h; AID 435020, 2010; shares compounds with Jurkat NFkB inh;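 active means inhibition reaching about 45% at 4 µM in either replicate, limit read from the data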;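 further: plate controls were PMA/ionomycin stimulated DMSO wells for no effect and unstimulated DMSO wells for full effect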
* marks the source's active call; other numbers are inactive results; · = no result given. This is a sample that favours compounds with a hit; in the whole collection about 2.3% have one here.

SMILES	Jurkat NFkB inh	697 NFkB inh	Shn3 inh set2	aSyn 5UTR inh	Gli-Sufu block	H9c2 TAG inh	Jurkat NFkB conf
CCOc1ccccc1N1CCN(C(=O)c2cc(-c3cccnc3)nc3c(Cl)cccc23)CC1	68*	-31	13	16	2	25	13
CCCCCCOC(=O)C[N+](C)(C)CCOC1CC2CCC1(C)C2(C)C (stereo not drawn)	14	14	25	5	-3	-8	·
O=C(N[C@H](CO)[C@H](O)c1ccc([N+](=O)[O-])cc1)C(Cl)Cl	12	13	21	-6	4	·	·
O=S(=O)(Nc1cccc2ncccc12)c1cccs1	80*	-25	94*	47	87*	·	64*
O=C(NCCc1ccccc1)C1CCC(=O)N(CCCN2CCCC2=O)C1 (stereo not drawn)	1	-4	8	-1	5	10	·
Cc1noc(C)c1COc1ccc(C(=O)O)cc1	14	5	-13	16	5	5	·
O=C(NCC(=O)N1CCN(S(=O)(=O)c2ccccc2C(F)(F)F)CC1)c1sc2ccccc2c1Cl	6	0	13	-5	2	-10	·
Cc1cc(C(=O)CCC(=O)Nc2ncccc2O)c(C)s1	-13	-13	-21	-45	-21	-5	·
COc1cccc(C(=O)Nc2nnc(-c3ccc(Cl)cc3)o2)c1	1	-3	10	2	2	-6	·
O=C(Nc1nc2ccccc2[nH]1)c1cccc(Cl)c1	-160	-235	-66	-151	-82	0	-123
O=C1c2ccccc2NC(c2ccccc2O)N1O (stereo not drawn)	-4	-12	-11	-9	9	·	·
O[C@@H](c1cc(C(F)(F)F)nc2c(C(F)(F)F)cccc12)[C@H]1CCCCN1	15	-22	10	5	2	132	·
Cc1ccc(Nc2nc(-c3ccc(O)c(O)c3)cs2)nc1	53*	-34	·	-216	64*	·	-1
C(=C\c1ccccc1)/CSc1nnc(-c2ccccn2)n1Cc1ccco1	50*	-30	-4	2	5	·	7
COc1cc2[nH]c(=O)n3nc(-c4ccccc4)nc3c2cc1OC	6	16	3	-19	8	34	·
CCOc1ccc(NC(=S)NC(=O)C2CCCC2)cc1	7	10	-20	-35	-5	·	·
Cc1ccc(S(=O)(=O)Nc2ccc3c4c(cccc24)CC3)c(C)c1	50*	-25	13	10	0	22	28
COc1ccccc1NC(=O)/C(C#N)=C/C=C/c1ccco1	59*	0	-25	-6	10	·	-7
COc1ccc(CNC(=O)Cc2nn(C)c(=O)c3ccccc23)cc1	20	-19	79	·	50	-34	·
CCCOc1ccc(C(=O)N/N=C/c2c[nH]c3ccc(Br)cc23)cc1	-46	16	-14	6	25	·	·
CCOC(=O)N1CCC(NC(=O)c2ccc3c(c2)N=C(C)c2c(C)ccc(C)c2S3)CC1	65*	-42	31	37	44	·	56*
Cc1ccccc1C=Nc1ccccc1C(N)=O	54*	2	-3	-15	-3	·	11
CCOC(=O)c1sc(NC(=O)c2ccc(Cl)s2)cc1C	-195	-113	-61	-196	-101	3	-58
CCN(CC)c1ccc(/C=c2\sc3nc4ccccc4n3c2=O)c(O)c1	14	-15	35	-19	11	14	·
COc1cc(OC)c(C2=NOC(C(=O)NCc3cccs3)C2)cc1Cl (stereo not drawn)	54*	-16	22	-6	11	31	22
COc1ccc(CCNC(=O)C2CC(=O)N(c3ccccc3)C2)cc1OC (stereo not drawn)	6	0	-2	-10	-3	-1	·
